# Assay outcomes from PubChem.
# The list is not random: actives were taken first. Their share in the collection is about 7.4%.
# NPC1 promoter act – activates the NPC1 promoter; Huh7 NPC1 promoter luciferase reporter, 24 h; 320,000 compounds, 2.4% hits; Potency, µM (top dose mostly 9.22 µM), for the others: top-dose activation, usual class: activators; also: % of control where 0% means no effect; nearly all actives have a fitted effect of over 60% in size
#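 Huh7 reporter cells (NPC1 promoter driving luciferase) are dosed with compound for 24 h at 37 °C, 5% CO2; luciferase detection reagent is then added and luminescence measured after 10 min at ambient temperature.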
# ELG1 genotox – genotoxicity induction in ELG1-luciferase HEK293T cells; HEK293T ELG1-luciferase reporter, luminescence, 16 h; Potency, µM (top dose mostly 46 µM), for the others: at the highest dose activity change, positive = activation, hits mostly activators; 330,000 compounds, 1.3% hits; AID 504466; also: % of control where 0% means no effect; nearly all actives have a fitted effect of over 60% in size
#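 Cells (2,000/well) expressing the ELG1-luciferase fusion are dosed by pin tool and kept 16 hr at 37 °C, 5% CO2. Signal comes from ONE-Glo luciferase reagent after 30 min at room temperature.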
# SMN2 splice enh – increases expression of the SMN2 splice variant; HEK293 SMN2-luciferase splicing reporter, luminescence, 30-36 h; Potency, µM (top dose mostly 46.1 µM), for inactives: at the highest dose activity change, positive = activation, most hits filed as activators; 210,000 compounds, 2.8% hits; also: % of control where 0% means no effect; nearly all actives have a fitted effect of over 55% in size
#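 HEK293 cells carry an SMN2 minigene-luciferase reporter in which exon 7 inclusion puts luciferase in frame. Cells were seeded at 2000 cells/well, attached for 10-12 hours, then exposed to compounds for 30-36 hours at 37C before ONE-Glo luminescence.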
# p53 reactivation – restores transcriptional activity of mutant p53. 320,000 compounds, 0.063% hits. H1299 p53-A138V BP100-luciferase reporter, luminescence, 24 h. Potency, µM (titrated, usually from 92.2 µM), for the others: at the highest dose activity change, positive = activation, actives largely listed as activators; also: % of control where 0% means no effect; nearly all actives have a fitted effect of over 45% in size
#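 p53-null H1299 cells stably carrying temperature-sensitive p53-A138V and a BP100-luciferase reporter were pinned with compounds (4-point, 1:5 series) and held 24 hrs at 37 deg C. Luminescence was read 10 min after detection reagent.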
# FLuc modulator – inhibits or activates purified firefly luciferase, miR-21 counter-screen. purified FLuc, Km substrates, luminescence inhibition. 360,000 compounds, 6.9% hits. AID 588342. Potency, µM (series often up to 57.5 µM), without a hit: at the highest dose activity change, negative = inhibition, actives largely listed as inhibitors;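 also: plate controls were vehicle for no effect and reference inhibitor for full effect; nearly all actives have a fitted effect of over 55% in size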
# Target sequence (P08659 whole entry, looked up): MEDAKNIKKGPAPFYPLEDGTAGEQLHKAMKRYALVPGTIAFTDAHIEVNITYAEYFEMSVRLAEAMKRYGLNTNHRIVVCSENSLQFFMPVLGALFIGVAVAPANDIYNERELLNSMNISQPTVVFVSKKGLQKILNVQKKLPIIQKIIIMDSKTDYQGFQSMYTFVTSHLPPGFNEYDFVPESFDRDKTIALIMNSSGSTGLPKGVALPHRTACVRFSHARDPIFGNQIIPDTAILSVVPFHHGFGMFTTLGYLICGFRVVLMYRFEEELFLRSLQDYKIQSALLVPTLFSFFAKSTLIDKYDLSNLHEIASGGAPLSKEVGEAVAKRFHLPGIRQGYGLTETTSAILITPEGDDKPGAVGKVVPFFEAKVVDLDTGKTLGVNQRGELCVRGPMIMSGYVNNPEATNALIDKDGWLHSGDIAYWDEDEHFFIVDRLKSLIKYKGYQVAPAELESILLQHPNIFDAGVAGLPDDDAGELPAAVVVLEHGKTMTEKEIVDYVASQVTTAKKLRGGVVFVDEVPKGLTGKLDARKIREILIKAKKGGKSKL
#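 Biochemical qHTS of compounds, final roughly 60 µM downward over six points, against 10 nM purified firefly luciferase using Km concentrations of substrates (10 uM D-luciferin, 10 uM ATP) in Tris acetate pH 7.5 buffer; luminescence output.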
# Rab9 promoter act – Rab9 promoter activation; AID 485297; 320,000 compounds, 2.8% hits; Potency, µM (doses to about 9.22 µM), inactives show top-dose activation, negative = inhibition, actives largely listed as activators; Huh7 Rab9 promoter-luciferase reporter, luminescence, 24 h; also: % of control where 0% means no effect; nearly all actives have a fitted effect of over 60% in size
#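 Cells were plated at 1500 per well in reduced-serum medium with 10% FBS and left 2 h. Compound in DMSO was then added for 24 h at 37 °C. Reporter signal was read by luminescence after 10 min with luciferase detection reagent.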
# Starred values were filed as active, the others as inactive; ? = inconclusive; nt = no result shown. Calls follow the shape of the dose curve; as a rule, active = well fitted curve in the direction sought with a large enough effect; inconclusive = small, poorly fitted or top-dose-only effect, or another doubt; inactive = no such curve, though single readings can be large; an effect the other way counts as inactive or inconclusive. Potency is read from the fitted curve at half-maximal effect.
SMILES,NPC1 promoter act,ELG1 genotox,SMN2 splice enh,p53 reactivation,FLuc modulator,Rab9 promoter act
Cc1ccc(C(=O)Cn2nc(C(=O)O)c3ccccc3c2=O)cc1C,4%,1%,nt,2%,6.7µM*,13%
COc1cccc(C(=O)Nc2cccc(OCc3cc(=O)n4c5c(sc4n3)CCCC5)c2)c1,nt,nt,-7%,nt,?,nt
COc1ccc(Cl)cc1NC(=O)CN(C)C(=O)CCCNC(=O)c1ccc(Cl)cc1,-1%,1%,nt,13%,13µM*,-4%
COc1ccc(OCc2nc(-c3ccc(-n4cccc4)cc3)no2)cc1,nt,nt,nt,nt,-1%,nt
C/C(=N\OC(=O)c1c(-c2c(F)cccc2Cl)noc1C)c1nccs1,-9%,-1%,nt,1%,7%,-3%
CC1=NN(c2ccccc2C(=O)O)C(=O)C1N=Nc1ccccc1 (stereo not given),20%,-11%,nt,nt,15µM*,21%
COC(=O)[C@@]1(Cc2ccc(OC)cc2)[C@H]2c3cc(C(=O)N4CCCC4)n(CCF)c3C[C@H]2CN1C(=O)c1ccccc1,nt,nt,-7%,nt,nt,nt
COC(=O)c1c(C)[nH]c(C(=O)/C=C/c2ccccc2)c1C,2.2µM*,12µM*,2.2µM*,?,0.48µM*,1.4µM*
COc1ccc(C2CC(=O)c3cnc(N4CCc5ccccc54)nc3C2)cc1OC (stereo not given),0%,-3%,nt,-1%,-1%,-3%
CCOc1ccc(S(=O)(=O)N2CCN(C(=O)c3ccccc3Cc3ccccc3)CC2)cc1,0%,0%,nt,0%,-2%,0%
Cn1c(=O)c2sccc2n2c(CCCC(=O)Nc3ccc(F)c(F)c3)nnc12,nt,nt,-2%,nt,-5%,nt
COc1ccc(/C=C/c2c(-c3ccc(OC)cc3)oc(=O)c3cc(OC)c(OC)cc23)cc1,nt,0%,nt,2%,nt,nt
CCn1nnnc1SCC(=O)c1ccc2c(c1)OCCO2,?,3%,-4%,10%,19µM*,?
CCCS(=O)(=O)Nc1cccc(-c2ccc3nnc(C)n3n2)c1,-9%,?,16µM*,-4%,1%,-1%
O=C(c1ccccc1)N1CCCC(c2nc3c(nnn3Cc3ccc(F)cc3F)c(=O)[nH]2)C1 (stereo not given),nt,nt,-4%,nt,-16%,nt
O=C(CSc1nnc(-c2cccs2)o1)OC1CCCCC1,-4%,2%,-3%,15%,24µM*,4%
CCOc1cccc2cc(C(N)=O)c(=N)oc12,1%,-3%,nt,3%,-1%,-8%
O=C(O)CC[C@H](NC(=O)c1ccccc1C(=O)O)C(=O)O,nt,nt,-12%,nt,nt,nt
CN1CCc2nc(NC(=O)c3cccc(OC(F)F)c3)sc2C1,24%,?,16%,12%,11µM*,22%
CSc1nc2c(cc1C#N)CCC2,1%,0%,nt,-2%,-1%,-2%
COc1ccc(-c2csc(NC3CCCCC3)n2)c(OC)c1,20%,?,nt,18%,24µM*,23%
COc1ccc(-c2cnc3c(-c4ccc(F)cc4)cnn3c2N)cc1,0.4µM*,?,nt,?,0.6µM*,0.32µM*
Cc1ccc(S(=O)(=O)Nc2ccc3c(c2)OCCO3)cc1C,-3%,5%,nt,2%,21µM*,0%
CC1CCc2c(sc3ncnc(SCC(=O)Nc4ccc(C(=O)O)cc4)c23)C1 (stereo not given),-1%,3%,nt,2%,?,-2%
CCC1Oc2ccccc2C(=O)N(CC(=O)c2ccc3c(c2)OCCO3)C1=O (stereo not given),?,?,nt,?,4.8µM*,?
SMILES,NPC1 promoter act,ELG1 genotox,SMN2 splice enh,p53 reactivation,FLuc modulator,Rab9 promoter act
COc1ccc(CNC(=O)Cc2csc3nc(-c4ccc(C)cc4)cn23)cc1,nt,nt,nt,nt,17µM*,nt
Cc1ccc(/C(O)=C2\C(=O)C(=O)N(C)C2c2cccc([N+](=O)[O-])c2)cc1 (stereo not given),-2%,0%,nt,23%,1%,0%
CC1=CCC(C(=O)O)C(C(=O)Nc2ccc(-c3nc4ccc(C)cc4s3)cc2)C1 (stereo not given),?,5.2µM*,nt,19%,3.4µM*,23%
CCOc1ccc2oc(=O)cc(CN3CCN(C(=O)c4cccc(F)c4)CC3)c2c1,nt,nt,-1%,nt,-7%,nt
CCOCCc1nnc(NC(=O)CS(=O)(=O)c2ccc(C)cc2)s1,0%,2%,nt,-4%,-2%,6%
COc1cccc(-c2cc(C(=O)Nn3cnnc3)c3ccccc3n2)c1,16%,5%,-1%,15%,0.95µM*,23%
CN(C)c1ccc(C(=O)/C=C/c2ccccc2)cc1,4µM*,?,22µM*,?,1.2µM*,3.2µM*
COC(=O)c1cc2oc(C)cc2n1Cc1cc(C)ccc1C,nt,nt,-7%,nt,-1%,nt
CC(=O)c1ccccc1OC(=O)COc1ccc(Cl)cc1C,-4%,2%,0%,4%,17µM*,2%
Cc1ccc(NC(=O)Nc2ccccc2C(N)=O)cc1,17%,12%,nt,3%,2.7µM*,15%
CCOC(=O)C1C(=O)C=C(c2ccc(NS(C)(=O)=O)cc2)CC1c1ccco1 (stereo not given),-2%,-3%,-11%,0%,-2%,3%
O=C(Nc1ccc(N2CCOCC2)cc1)c1ccc(Cl)c(S(=O)(=O)N2CCCC2)c1,-19%,-1%,nt,-3%,6%,-26%
O=C(COc1ccc(Cl)cc1Cl)NNC(=S)Nc1ccc(F)cc1,1%,-1%,nt,-9%,17µM*,-3%
CCN(CC)C(=O)CSc1nc2ccc(NC(=O)CSc3nnc(N)s3)cc2s1,6%,-6%,3%,10%,?,6%
O=C(Nc1cccc(NC(=O)c2sc3ccccc3c2Cl)c1)c1ccco1,12%,-8%,21%,?,2.7µM*,10%
COc1ccccc1-c1nc(-c2ccc(Br)o2)no1,3.5µM*,?,?,24%,1.9µM*,0.89µM*
Cn1c(O)c(/C=C2\C=Nc3ccccc32)sc1=Nc1ccc(C(=O)O)cc1,2%,0%,nt,-4%,?,11%
COc1ccc(NC(=O)c2cc(-c3ccccc3OC)on2)cc1,-3%,?,?,?,9.5µM*,0%
CCCC[C@@H]1C[C@H]1C(NC(=O)c1cccs1)c1ccccc1C(F)(F)F (stereo not given in full),nt,nt,-49%,nt,nt,nt
Cc1cccnc1NC(=O)c1ccc2c(c1)OCCO2,1%,16µM*,nt,?,13µM*,?
O=C(NCc1ccco1)C1OCCc2ccccc21 (stereo not given),-2%,-1%,-7%,2%,0%,-3%
NC(=O)c1cc(Cl)ccc1OCC(=O)Nc1ccc2c(c1)OCO2,1.4µM*,?,nt,nt,0.85µM*,1.3µM*
O=C(Nc1cccc(S(=O)(=O)Nc2ccccc2F)c1)c1ccc2ccccc2n1,-7%,-14%,-20%,-4%,19µM*,-8%
COc1ccc(-c2cc(C(=O)OCC(=O)NC3CC3)c3ccccc3n2)cc1,14%,3%,nt,5%,3.8µM*,23%
